± gives the standard deviation of the averaged measurements. About 6,500 targets were measured; listed, in parts, are those with the largest changes and a random draw of the rest.
The targets below were run with Nc1ncnc2c1ncn2[C@@H]1O[C@H](COP(=O)(O)OP(=O)(O)OP(=O)(O)O)[C@@H](O)[C@H]1O [adenosine triphosphate] (assay: NP40-soluble protein abundance relative to vehicle (solubility fold change) (ratio); higher = more soluble protein in presence of ATP). Settings: concentration: 4mM.
In short: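 Each value is a fold change relative to the detergent-processed vehicle, calculated per replicate from vsn-normalised intensities. Jurkat crude lysate received eight concentrations (0.1 to 10 mM) for 10 min at room temperature and 3 min at 37 °C, then was solubilised in 0.8% NP40 with benzonase (60 min, 4 °C). The ultracentrifuged supernatant was TMT-labelled and run by LC-MS/MS in three independent experiments.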

Sequence of UniProt O75400 (O75400 whole entry): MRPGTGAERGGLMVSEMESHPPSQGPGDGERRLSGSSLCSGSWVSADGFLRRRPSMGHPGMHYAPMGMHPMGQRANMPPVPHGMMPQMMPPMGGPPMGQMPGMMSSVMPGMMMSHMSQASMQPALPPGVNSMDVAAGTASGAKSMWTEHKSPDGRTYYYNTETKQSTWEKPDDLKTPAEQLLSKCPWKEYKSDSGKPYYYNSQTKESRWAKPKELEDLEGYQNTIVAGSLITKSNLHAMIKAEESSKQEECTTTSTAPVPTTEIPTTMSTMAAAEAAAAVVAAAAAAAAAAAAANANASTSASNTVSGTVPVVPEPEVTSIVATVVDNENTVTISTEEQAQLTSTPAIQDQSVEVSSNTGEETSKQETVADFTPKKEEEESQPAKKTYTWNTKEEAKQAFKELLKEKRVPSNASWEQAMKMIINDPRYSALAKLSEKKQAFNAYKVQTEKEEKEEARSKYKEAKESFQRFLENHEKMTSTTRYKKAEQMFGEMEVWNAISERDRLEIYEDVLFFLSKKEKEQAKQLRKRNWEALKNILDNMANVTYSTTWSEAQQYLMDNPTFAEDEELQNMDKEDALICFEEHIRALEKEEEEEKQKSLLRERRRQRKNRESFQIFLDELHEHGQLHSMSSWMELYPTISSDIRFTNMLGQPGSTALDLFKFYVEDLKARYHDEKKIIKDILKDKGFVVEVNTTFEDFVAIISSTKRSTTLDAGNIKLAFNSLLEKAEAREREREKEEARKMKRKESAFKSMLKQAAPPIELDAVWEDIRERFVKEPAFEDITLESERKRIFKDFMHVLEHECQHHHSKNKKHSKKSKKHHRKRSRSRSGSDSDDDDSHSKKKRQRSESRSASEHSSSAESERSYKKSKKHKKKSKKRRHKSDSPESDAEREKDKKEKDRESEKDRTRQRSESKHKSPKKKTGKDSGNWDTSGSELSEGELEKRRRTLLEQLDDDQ
Sequence of UniProt O75718 (O75718 whole entry): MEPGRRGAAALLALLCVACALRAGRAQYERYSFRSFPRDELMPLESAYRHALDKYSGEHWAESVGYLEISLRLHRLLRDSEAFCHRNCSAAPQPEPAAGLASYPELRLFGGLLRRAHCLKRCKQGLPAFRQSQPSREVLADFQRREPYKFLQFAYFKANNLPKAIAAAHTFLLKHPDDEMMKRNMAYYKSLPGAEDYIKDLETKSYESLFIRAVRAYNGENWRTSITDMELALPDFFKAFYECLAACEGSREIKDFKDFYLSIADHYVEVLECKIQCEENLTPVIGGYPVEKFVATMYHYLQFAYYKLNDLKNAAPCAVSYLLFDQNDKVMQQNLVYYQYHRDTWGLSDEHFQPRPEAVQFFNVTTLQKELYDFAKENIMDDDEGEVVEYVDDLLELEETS
Sequence of UniProt P50897 (P50897 whole entry): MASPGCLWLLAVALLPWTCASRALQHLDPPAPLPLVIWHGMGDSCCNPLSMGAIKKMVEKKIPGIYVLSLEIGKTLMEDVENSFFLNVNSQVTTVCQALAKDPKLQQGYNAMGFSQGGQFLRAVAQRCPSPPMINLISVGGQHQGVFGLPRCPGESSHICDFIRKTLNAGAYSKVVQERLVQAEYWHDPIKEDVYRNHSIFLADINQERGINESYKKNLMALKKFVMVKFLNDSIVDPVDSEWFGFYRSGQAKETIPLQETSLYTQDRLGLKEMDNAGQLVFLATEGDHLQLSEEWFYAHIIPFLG
Sequence of UniProt P83369 (P83369 whole entry): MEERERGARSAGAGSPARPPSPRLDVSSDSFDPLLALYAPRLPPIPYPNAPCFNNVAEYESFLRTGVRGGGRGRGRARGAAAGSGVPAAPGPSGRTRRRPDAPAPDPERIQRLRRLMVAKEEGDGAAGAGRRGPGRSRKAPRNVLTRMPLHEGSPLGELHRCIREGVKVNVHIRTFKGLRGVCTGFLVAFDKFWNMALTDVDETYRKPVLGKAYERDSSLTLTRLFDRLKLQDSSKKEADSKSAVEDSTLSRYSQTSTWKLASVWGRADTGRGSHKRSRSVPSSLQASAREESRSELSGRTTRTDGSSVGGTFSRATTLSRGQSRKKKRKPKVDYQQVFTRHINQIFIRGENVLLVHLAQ
Sequence of UniProt P23458 (P23458 whole entry): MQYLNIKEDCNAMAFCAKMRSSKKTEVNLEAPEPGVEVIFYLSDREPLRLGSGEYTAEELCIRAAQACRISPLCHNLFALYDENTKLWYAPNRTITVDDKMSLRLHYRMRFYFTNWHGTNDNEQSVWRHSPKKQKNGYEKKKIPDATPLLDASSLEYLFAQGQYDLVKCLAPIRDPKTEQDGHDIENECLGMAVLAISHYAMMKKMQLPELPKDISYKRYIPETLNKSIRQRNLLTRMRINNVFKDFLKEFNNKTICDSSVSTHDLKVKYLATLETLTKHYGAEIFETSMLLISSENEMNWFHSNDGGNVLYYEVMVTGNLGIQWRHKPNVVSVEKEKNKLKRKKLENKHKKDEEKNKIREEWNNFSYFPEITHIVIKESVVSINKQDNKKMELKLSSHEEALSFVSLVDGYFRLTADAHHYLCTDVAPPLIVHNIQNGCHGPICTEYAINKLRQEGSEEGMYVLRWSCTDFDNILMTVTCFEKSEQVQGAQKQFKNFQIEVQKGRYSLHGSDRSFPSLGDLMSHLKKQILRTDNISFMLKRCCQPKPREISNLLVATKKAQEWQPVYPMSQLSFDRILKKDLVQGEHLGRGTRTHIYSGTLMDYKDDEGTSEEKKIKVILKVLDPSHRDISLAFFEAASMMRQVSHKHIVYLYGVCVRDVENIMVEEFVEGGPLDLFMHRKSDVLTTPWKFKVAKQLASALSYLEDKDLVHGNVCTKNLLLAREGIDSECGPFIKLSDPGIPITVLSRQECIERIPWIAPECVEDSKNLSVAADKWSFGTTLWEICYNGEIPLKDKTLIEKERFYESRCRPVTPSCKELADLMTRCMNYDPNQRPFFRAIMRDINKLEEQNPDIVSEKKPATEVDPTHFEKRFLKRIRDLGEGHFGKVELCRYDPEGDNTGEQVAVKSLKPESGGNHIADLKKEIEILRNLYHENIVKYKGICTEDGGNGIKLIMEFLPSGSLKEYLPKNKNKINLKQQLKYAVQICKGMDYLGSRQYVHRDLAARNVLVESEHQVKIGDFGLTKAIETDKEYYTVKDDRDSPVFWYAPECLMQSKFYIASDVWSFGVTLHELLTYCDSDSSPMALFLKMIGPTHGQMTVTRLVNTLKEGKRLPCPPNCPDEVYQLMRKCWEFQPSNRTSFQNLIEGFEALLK
Sequence of UniProt P53677 (P53677 whole entry): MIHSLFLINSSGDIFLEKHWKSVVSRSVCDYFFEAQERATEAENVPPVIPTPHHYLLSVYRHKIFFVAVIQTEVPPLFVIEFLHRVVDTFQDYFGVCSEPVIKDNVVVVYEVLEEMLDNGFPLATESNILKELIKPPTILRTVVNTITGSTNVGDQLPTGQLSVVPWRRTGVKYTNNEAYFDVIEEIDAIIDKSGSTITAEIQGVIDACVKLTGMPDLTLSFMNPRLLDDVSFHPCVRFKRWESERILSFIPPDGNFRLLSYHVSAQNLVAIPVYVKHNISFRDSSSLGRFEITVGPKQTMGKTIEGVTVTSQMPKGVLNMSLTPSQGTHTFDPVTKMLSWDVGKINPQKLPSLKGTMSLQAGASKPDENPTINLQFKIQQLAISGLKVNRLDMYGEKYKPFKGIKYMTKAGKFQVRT
Sequence of UniProt P36405 (P36405 whole entry): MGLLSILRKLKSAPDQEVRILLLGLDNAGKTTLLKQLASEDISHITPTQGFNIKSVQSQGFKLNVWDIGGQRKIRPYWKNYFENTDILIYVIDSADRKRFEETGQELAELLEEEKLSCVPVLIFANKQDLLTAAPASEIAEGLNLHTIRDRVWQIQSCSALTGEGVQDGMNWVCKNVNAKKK
Sequence of UniProt P07902 (P07902 whole entry): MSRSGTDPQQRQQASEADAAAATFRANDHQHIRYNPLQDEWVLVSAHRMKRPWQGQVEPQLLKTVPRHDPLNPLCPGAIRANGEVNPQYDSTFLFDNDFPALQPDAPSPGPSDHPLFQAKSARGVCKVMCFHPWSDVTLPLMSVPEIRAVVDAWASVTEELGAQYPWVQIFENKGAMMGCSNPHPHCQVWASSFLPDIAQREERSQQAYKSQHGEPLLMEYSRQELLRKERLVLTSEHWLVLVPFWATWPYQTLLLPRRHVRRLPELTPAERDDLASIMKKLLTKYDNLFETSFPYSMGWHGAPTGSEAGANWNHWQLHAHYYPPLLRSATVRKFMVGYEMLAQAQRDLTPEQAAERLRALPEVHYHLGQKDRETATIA
Sequence of UniProt P49761 (P49761 whole entry, looked up): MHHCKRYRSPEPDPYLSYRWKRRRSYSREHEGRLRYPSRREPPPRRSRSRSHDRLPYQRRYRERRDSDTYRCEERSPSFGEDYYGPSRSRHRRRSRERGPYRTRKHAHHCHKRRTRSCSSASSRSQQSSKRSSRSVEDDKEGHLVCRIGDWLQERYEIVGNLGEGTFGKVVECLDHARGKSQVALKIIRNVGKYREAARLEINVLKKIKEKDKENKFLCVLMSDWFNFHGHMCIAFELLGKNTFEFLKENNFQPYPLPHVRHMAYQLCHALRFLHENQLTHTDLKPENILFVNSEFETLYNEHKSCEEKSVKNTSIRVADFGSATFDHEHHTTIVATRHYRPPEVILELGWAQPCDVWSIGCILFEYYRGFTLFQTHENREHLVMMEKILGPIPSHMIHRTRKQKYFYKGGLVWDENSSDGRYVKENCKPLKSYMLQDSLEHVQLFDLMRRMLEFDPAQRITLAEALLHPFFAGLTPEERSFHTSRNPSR
Sequence of UniProt P05114 (P05114 whole entry): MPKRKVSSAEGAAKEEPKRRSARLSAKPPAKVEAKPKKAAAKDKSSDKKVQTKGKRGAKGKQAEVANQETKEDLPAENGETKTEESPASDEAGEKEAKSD
Sequence of UniProt P23434 (P23434 whole entry): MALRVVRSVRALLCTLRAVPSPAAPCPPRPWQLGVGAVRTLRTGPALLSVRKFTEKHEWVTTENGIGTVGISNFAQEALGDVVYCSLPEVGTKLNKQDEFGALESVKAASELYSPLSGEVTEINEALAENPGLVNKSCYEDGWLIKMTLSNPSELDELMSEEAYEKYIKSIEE

Target	NP40-soluble protein abundance
ARL3 (UniProt P36405)	0.937 ± 0.057
UniProt P25398	0.813 ± 0.071
SRM (UniProt P19623)	1 ± 0.083
SFPQ (UniProt P23246)	1.67 ± 0.042
RFC3 (UniProt P40938)	1.31 ± 0.041
PPP2CA (UniProt P67775)	0.908 ± 0.021
LSM11 (UniProt P83369)	1.4 ± 0.17
PRPF6 (UniProt O94906)	1.79 ± 0.13
GALT (UniProt P07902)	0.983 ± 0.053
UniProt P49761|P49761-1|P49761-3	1.54 ± 0.018
MTHFD2 (UniProt P13995)	0.995 ± 0.04
GAA (UniProt P10253)	1 ± 0.028
UniProt P12268|H0Y4R1	0.957 ± 0.03
UniProt P50750-2|P50750	1.38 ± 0.018
UniProt P50213|H0YLF8	0.922 ± 0.036
UniProt P62854	0.911 ± 0.18
PPT1 (UniProt P50897)	0.877 ± 0.034
HMGN1 (UniProt P05114)	1.5 ± 0.35
UniProt O75400|O75400-2	1.65 ± 0.097
C1QBP (UniProt Q07021)	1.21 ± 0.26
DDX58 (UniProt O95786)	1 ± 0.05
UniProt P63218	0.799 ± 0.22
GCSH (UniProt P23434)	0.986 ± 0.051
TOP1 (UniProt P11387)	1.22 ± 0.028
JAK1 (UniProt P23458)	1.23 ± 0.032
AP3M2 (UniProt P53677)	1.13 ± 0.043
HSPA4L (UniProt O95757)	0.951 ± 0.018
MRPS25 (UniProt P82663)	0.96 ± 0.043
CRTAP (UniProt O75718)	1.16 ± 0.024
UniProt P08621|P08621-2	1.59 ± 0.078

Reference: the supplement of paper PMC6411743
